Bioassay records as filed in PubChem.
In the library only some 3.4% were active in any assay of this set; here they are far more common.
TEAD-YAP inh = TEAD-YAP interaction inhibition; HEK-TIYL cells, TEAD-Gal4/YAP UAS-luciferase luminescence; inhibition, % at 9.12 µM; hit rate 1.4% among 640,000; AID 1259422; in the data active = inhibition above about 32%
FBW7 activator = human FBW7 E3 ligase activation, primary screen. AlphaScreen FBW7–phospho-cyclin E peptide binding, activator screen. hit rate 0.13% among 650,000. AID 1259310. normalized activity (activation), % at 26.1 µM. Q969H0; in the data active = normalized activity above about 1.9%;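 also: purified mutant Fbw7 with reduced substrate affinity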
MITF primary = human MITF inhibition, primary screen. O75030. AlphaScreen MITF homodimerization, bead proximity signal. inhibition, % at 2.6 µM. hit rate 0.91% among 650,000. AID 1259374; in the data active = inhibition above about 50%
GPR151 ag = activators of human GPR151; Q8TDV0; activation, % at 11.2 µM; AID 1508602; PathHunter beta-arrestin GPR151 cells, luminescence; hit rate 1% among 650,000; in the data active = activation above about 4.9%
Target sequence (Q8TDV0 whole entry, looked up): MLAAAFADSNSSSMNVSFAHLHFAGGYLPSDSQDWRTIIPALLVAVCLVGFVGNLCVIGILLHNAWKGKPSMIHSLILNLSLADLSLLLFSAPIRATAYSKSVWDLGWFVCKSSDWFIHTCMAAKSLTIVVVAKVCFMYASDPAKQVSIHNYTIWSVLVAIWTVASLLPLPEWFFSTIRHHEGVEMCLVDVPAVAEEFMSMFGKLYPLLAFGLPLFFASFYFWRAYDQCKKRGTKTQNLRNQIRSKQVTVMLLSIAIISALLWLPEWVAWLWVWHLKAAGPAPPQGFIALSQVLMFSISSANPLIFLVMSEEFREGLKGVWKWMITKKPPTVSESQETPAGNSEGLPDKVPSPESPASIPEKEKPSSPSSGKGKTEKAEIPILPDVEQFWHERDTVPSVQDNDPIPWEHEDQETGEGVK
GPR151 confirm = confirmation of human GPR151 activators | shares compounds with GPR151 ag | GPR151 PathHunter beta-arrestin cells, luminescence, 90 min; % of EA-reagent control over plate median | activation, % at 11.2 µM | 6,700 tested, under 10 active | AID 1508609;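 active = mean percent activation across replicates above the confirmation screen cutoff of 4.91%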
GPR119 ag = activates human GPR119 in a GPR151 counter-screen; shares compounds with GPR151 ag; GPR119 PathHunter beta-arrestin cells, luminescence, 90 min; 0 = compound-well median, 100 = enzyme-acceptor control; activation, % at 11.2 µM; hit rate 0.3% among 6,700;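 active = mean percent activation in the counterscreen above 29.09%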;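 also: counterscreen on off-target GPR119 to flag nonselective hits from the GPR151 activator screen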
Large screens that a line does not name were inactive (follow-up assays come after a bar, where shown); ! = not active in a repeat.

COc1nc(Nc2ccc(Oc3ccccc3)cc2)nc(-c2ccc(N3CCOCC3)nc2)n1	none
COc1ccccc1C(=O)Nc1nnc(-c2ccc(Cl)cc2)o1	GPR151 ag 5.5 | GPR151 confirm inactive | GPR119 ag inactive
CCOC(=O)c1sc2nc(CC(=O)OC)nc(Nc3cc(OC)ccc3OC)c2c1C	none
CCOc1ccc(S(=O)(=O)Nc2ccccc2CC)cc1	none
COc1ccc(CC2(CO)CCN(Cc3ccc(NC(C)=O)cc3)CC2)cc1	GPR151 ag 5.9 | GPR151 confirm inactive | GPR119 ag inactive
CC(=O)N1CCN(Cc2cccc(F)c2)CC1	GPR151 ag 5.4 | GPR151 confirm inactive | GPR119 ag inactive
Cc1ccc(NC(=O)CSc2nc(=O)n(Cc3ccco3)c3c2CCC3)cc1F	GPR151 ag 6.6 | GPR151 confirm inactive | GPR119 ag inactive
CC(=O)NC(=S)Nc1ccc(S(N)(=O)=O)cc1	GPR151 ag 5.5 | GPR151 confirm inactive | GPR119 ag inactive
O=C(COc1ccccc1[N+](=O)[O-])Nc1ccccc1Cl	none
CCOC(=O)C1CCCN(Cc2ccc(C(=O)NCCn3nc(C)cc3C)c(=O)[nH]2)C1 (stereo unspecified)	none
CC(=O)Nc1cccc(N=Cc2cc([N+](=O)[O-])cc(C)c2O)c1	GPR151 ag 7.4 | GPR151 confirm inactive | GPR119 ag inactive
O=C(Nc1ccc(N2CCOCC2)cc1)c1csc(N2CCC(N3CCOCC3)CC2)n1	none
CC(C)n1cnc2c(NCc3nc4ccccc4[nH]3)nc(Nc3nc4ccccc4n3C)nc21	none
CCc1nnc(-c2cc3ccccc3n2CC(=O)Nc2cccc(Cl)c2)o1	GPR151 ag 5.3 | GPR151 confirm inactive | GPR119 ag inactive
COc1ccccc1CNn1c(-c2ccccc2F)nc2ccccc2c1=O	none
FC(F)(F)Oc1ccc(Nc2nc(Nc3nc(-c4ccccc4)cs3)nc(N3CCCCC3)n2)cc1	none
CN1CCCN(Cc2ccc(C(F)(F)F)cc2)CC1	none
O=C(O)c1ccc(CNCc2ccc(Cl)cc2Cl)cc1	GPR151 ag 8.9 | GPR151 confirm inactive | GPR119 ag inactive
Cc1ccc(NC(=O)N2CCC(C(=O)NCCC3=CCCCC3)CC2)cc1	GPR151 ag 5.0 | GPR151 confirm inactive | GPR119 ag inactive
O=C(Cc1cccs1)N/N=C\c1ccc(O)c(O)c1	GPR151 ag 5.3 | GPR151 confirm inactive | GPR119 ag inactive
CN(c1ccc(C(=O)Nc2ccc(F)c(Cl)c2)cc1)S(=O)(=O)c1ccccc1	GPR151 ag 5.4 | GPR151 confirm inactive | GPR119 ag inactive
CC1CCCC(NS(=O)(=O)c2ccc(F)c(C(=O)Nc3cc(Cl)ccc3Cl)c2)C1C (stereo unspecified)	GPR151 ag 7.3 | GPR151 confirm inactive | GPR119 ag inactive
CC(Nc1nc(CN(C)C2CCOCC2)nc2ccccc12)c1ccc(F)cc1 (stereo unspecified)	GPR151 ag 7.7 | GPR151 confirm inactive | GPR119 ag inactive
COc1ccc(S(=O)(=O)Nc2cccc(N(C)S(C)(=O)=O)c2)cc1OC	GPR151 ag 7.8 | GPR151 confirm inactive | GPR119 ag inactive
COc1ccc(OCc2cc(C(=O)N3CCCCC3CO)no2)c(Cl)c1 (stereo unspecified)	none
COc1ccccc1NC(=O)Cn1c(=O)n(Cc2ccc(F)cc2)c(=O)c2cccnc21	none
Cc1cc(NC(=O)Cn2nc(C(=O)N3CCOCC3)cc2C)c2ccccc2n1	none
Cc1ccc(S(=O)(=O)N2CCCC(N3CCOCC3)C2)s1 (stereo unspecified)	GPR151 ag 6.3 | GPR151 confirm inactive | GPR119 ag inactive
COc1cccc(C(=O)/C=C/Nc2cc(OC)ccc2OC)c1	none
C=CCNC(=O)c1nn2cccnc2c1Cl	GPR151 ag 5.3 | GPR151 confirm inactive | GPR119 ag inactive
CCc1ccc(/C=C2\C(=N)N3N=C(N4CCOCC4)SC3=NC2=O)cc1	none
CCCCCn1c(N)c(C#N)c2nc3ccccc3nc21	GPR151 ag 8.2 | GPR151 confirm inactive | GPR119 ag inactive
Cc1ccc(C(=O)Nc2ccc(-c3nc4ccccc4o3)cc2)c(Cl)c1	GPR151 ag 6.5 | GPR151 confirm inactive | GPR119 ag inactive
Cc1ccc([N+](=O)[O-])cc1-c1ccc(/C=C2/C(=O)NC(=O)N(Cc3ccco3)C2=O)o1	none
Cc1cccc(NC(=O)c2ccc(NCCc3ccccc3)c([N+](=O)[O-])c2)c1	GPR151 ag 6.6 | GPR151 confirm inactive | GPR119 ag inactive
CCN(c1ccccc1)c1nnc(NC(=O)Nc2cc(C)ccc2C)s1	none
Cc1ccc(NNC(=O)C(O)(c2ccccc2)c2cccs2)cc1 (stereo unspecified)	none
COc1ccc(-c2noc(NCc3cccc(Cl)c3)n2)cc1OC	GPR151 ag 4.9 | GPR151 confirm inactive | GPR119 ag inactive
CN(C)CCOC1=Cc2ccccc2Sc2ccc(Cl)cc21	GPR151 ag 5.7 (no result: TEAD-YAP inh) | GPR151 confirm inactive | GPR119 ag inactive
CC(=O)Nc1ccc(NC(=O)c2csc(-c3ccc(C(=O)NC4CC4)cc3)n2)cc1	none
Cc1ccc(NC(=O)N2CCCC2C(=O)Nc2ccc(F)cc2)cc1 (stereo unspecified)	none
CC1(C)CC(NC(=O)COc2ccccc2)CC(C)(CNC(=O)COc2ccccc2)C1 (stereo unspecified)	GPR151 ag 5.4 | GPR151 confirm inactive | GPR119 ag inactive
O=c1c2sc3ccc([N+](=O)[O-])cc3c2[nH]c(=S)n1Cc1ccccn1	GPR151 ag 8.8 | GPR151 confirm inactive | GPR119 ag inactive
CCNS(=O)(=O)c1cc(CC)ccc1OC	none
COc1ccc(C2C(C#N)=C(N)Oc3n[nH]c(C)c32)c2ccccc12 (stereo unspecified)	GPR151 ag 5.5 | GPR151 confirm inactive | GPR119 ag inactive
COC(=O)C1=CN(Cc2ccc(F)cc2)C=C(C(=O)OC)C1c1ccc(OCc2ccccc2)c(OC)c1	none
Cc1c(N=Cc2ccccc2)cc([N+](=O)[O-])cc1[N+](=O)[O-]	GPR151 ag 5.3 | GPR151 confirm inactive | GPR119 ag inactive
CCOC(=O)c1ccc(OCCCN2CCCCCC2)cc1	none
COc1ccc(CCNc2ccnc(Nc3ccc(N4CCOCC4)cc3)n2)cc1	TEAD-YAP inh 78, GPR151 ag 8.3 | GPR151 confirm inactive | GPR119 ag 60
CCOc1ccc(/C=C2\SC(=S)N(C(C)C(=O)O)C2=O)cc1 (stereo unspecified)	GPR151 ag 11.2 | GPR151 confirm inactive | GPR119 ag inactive
CCOc1cc(/C=C2\SC(=Nc3cccc(C)c3C)NC2=O)ccc1O	none
